Assay results taken from PubChem BioAssay.
A number with no mark means an inactive call. Activity calls are given as the source filed them. Cut-off read from the data, not from the text of the source, unless noted: active = inhibition above about 33%; inactive = the rest.

Assays:
[1] = StAR promoter reporter inhibitors, counter-screen for LRH-1 inverse agonist project, cell-based, luminescence, high throughput (AID 651611; in the data active = inhibition above about 28%); details: StAR promoter luciferase reporter counterscreen, at 3.6 µM, stronger effect = higher value
[2] = target: Nuclear receptor subfamily 5 group A member 2 (Homo sapiens) (UniProt O00482); experiment: LRH-1 (NR5A2) inverse agonists, retest, confirmation, cell-based, luminescence (AID 651613; in the data active = inhibition above about 42%;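 note: HEK293T cells co-transfected with LRH-1 and StAR promoter luciferase reporter; 0% = vehicle wells and 100% = parental cells lacking receptor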); details: cell-based LRH-1 luciferase reporter, inverse agonism; at 3.6 µM; stronger effect = higher value
Sequence of Nuclear receptor subfamily 5 group A member 2 (Homo sapiens) (O00482 whole entry, looked up): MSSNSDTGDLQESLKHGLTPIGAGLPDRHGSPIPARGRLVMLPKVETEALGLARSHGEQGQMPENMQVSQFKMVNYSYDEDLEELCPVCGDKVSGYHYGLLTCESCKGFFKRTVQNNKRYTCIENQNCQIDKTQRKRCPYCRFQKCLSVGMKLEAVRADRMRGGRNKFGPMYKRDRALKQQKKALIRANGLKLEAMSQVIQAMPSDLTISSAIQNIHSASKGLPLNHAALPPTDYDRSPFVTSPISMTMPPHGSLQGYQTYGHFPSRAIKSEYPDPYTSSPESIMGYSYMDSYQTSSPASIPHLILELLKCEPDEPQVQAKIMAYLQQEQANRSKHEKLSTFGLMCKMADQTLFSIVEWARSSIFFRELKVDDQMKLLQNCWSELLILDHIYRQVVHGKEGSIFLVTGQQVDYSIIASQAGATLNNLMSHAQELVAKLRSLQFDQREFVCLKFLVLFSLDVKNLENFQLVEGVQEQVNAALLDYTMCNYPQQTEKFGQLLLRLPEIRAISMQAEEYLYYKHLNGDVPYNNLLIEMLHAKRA

[3] = target: Steroidogenic factor 1 (Homo sapiens) (UniProt Q13285); experiment: SF1 (NR5A1) inverse agonists, counter-screen for LRH-1 inverse agonist project, cell-based, luminescence, high throughput (AID 651614; in the data active = inhibition above about 44%;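 note: cells cotransfected with StAR promoter reporter and SF1 expression vector; 0% = vehicle on cells with receptor and 100% = vehicle on cells lacking receptor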); details: cell-based SF1 luciferase reporter, at 3.6 µM, stronger effect = higher value
Sequence of Steroidogenic factor 1 (Homo sapiens) (Q13285 whole entry, looked up, the tested form may be a part): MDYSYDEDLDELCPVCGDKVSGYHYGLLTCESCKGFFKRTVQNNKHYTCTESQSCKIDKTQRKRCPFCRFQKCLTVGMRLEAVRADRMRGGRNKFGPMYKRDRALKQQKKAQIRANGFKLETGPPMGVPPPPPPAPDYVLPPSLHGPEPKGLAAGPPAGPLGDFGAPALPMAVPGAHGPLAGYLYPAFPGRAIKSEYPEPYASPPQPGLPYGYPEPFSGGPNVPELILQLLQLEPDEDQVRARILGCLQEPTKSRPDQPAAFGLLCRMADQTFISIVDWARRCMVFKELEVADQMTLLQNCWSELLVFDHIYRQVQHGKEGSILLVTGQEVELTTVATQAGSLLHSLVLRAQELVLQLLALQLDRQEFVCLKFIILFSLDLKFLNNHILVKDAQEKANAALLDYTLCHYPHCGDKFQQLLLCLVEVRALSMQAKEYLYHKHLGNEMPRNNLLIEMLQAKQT

[4] = VP16 transactivation reporter inhibitors, counter-screen for LRH-1 inverse agonist project, cell-based, luminescence, high throughput (AID 651615); details: Gal4-VP16 luciferase reporter cells, at 3.6 µM, stronger effect = higher value

Row | Structure (SMILES) | inhibition [1] | inhibition [2] | inhibition [3] | inhibition [4]
1 | O=C(Nc1nc2c(Cl)cccc2s1)c1ccc([N+](=O)[O-])o1 | 10.3% | 65.3% (active) | 62.2% (active) | -6.76%
2 | COc1ccc(C2=NS(=O)(=O)N(C)C(C(=O)N3CCc4ccccc4C3)=C2)cc1OC | 5.52% | 43% (active) | 46.2% (active) | 24.2%
3 | O=C(CSC1=NC2(CCCCCC2)N=C1c1ccccc1)Nc1ccc2c(c1)OCCO2 | 8.01% | 60.2% (active) | 62.2% (active) | 12.7%
4 | O=NN(CCc1ccncc1)c1ccc(OCc2ccccc2)cc1 | 3.58% | 73.2% (active) | 66.6% (active) | 50.5% (active)
5 | C/C=C/c1ccc(OCCOc2ccc(C=O)cc2OC)c(OC)c1 | 11.4% | 44.7% (active) | 35.4% | 2.21%
6 | COc1ccc(NC(=O)COc2cccc3c2CCN(C)C3=O)c(OC)c1 | 20.5% | 65.9% (active) | 61.6% (active) | -23.8%
7 | COc1ccc(CC(NC(C)=O)C(=O)NC2CCN(c3nnnn3-c3ccccc3)CC2)cc1 (stereo not given) | 10.5% | 45.1% (active) | 43.8% (active) | 2.12%
8 | NC(=O)C1CCN(C(=O)COc2ccc3c4c(c(=O)oc3c2)CCCC4)CC1 | 12.7% | 59.3% (active) | 50.3% (active) | -6.57%
9 | Nc1nc2ccc(Cl)cc2cc1C(=O)NCc1ccc(Oc2ccccc2)cc1 | 14.7% | 54.2% (active) | 51.1% (active) | 45.7% (active)
10 | O=C(NCCCNc1ccc([N+](=O)[O-])cc1)C(F)(F)F | 9.72% | 54.9% (active) | 52.4% (active) | -18.2%
11 | COC(=O)c1ccc(NC(=O)CSc2nn3c(=O)c(C)nnc3s2)cc1 | 5.82% | 61.3% (active) | 56.4% (active) | -11.6%
12 | CCOc1ccc(Cc2nnc(SCC(=O)Nc3ccc(C(C)=O)cc3)[nH]c2=O)cc1 | 1.5% | 52% (active) | 40.9% | -7.62%
13 | NC(=O)C1CCN(C(=O)COc2ccc3c4c(c(=O)oc3c2)CCC4)CC1 | 5.21% | 42.7% (active) | 36.4% | -10.9%
14 | CC(=O)N1CCc2c(sc(NC(=O)CCS(=O)(=O)c3ccc(C)cc3)c2C#N)C1 | 11.7% | 52.5% (active) | 43.6% (active) | -1.4%
15 | CC[C@H](CO)Nc1nc(Nc2cccc(Cl)c2)c2ncn(C(C)C)c2n1 | 26% | 49.3% (active) | 38.4% | 35.9% (active)
16 | CCOC(=O)c1c2c(n(Cc3ccccc3)c1C)C(=O)C(=O)c1ccccc1-2 | 48.7% (active) | 60.6% (active) | 71.6% (active) | 54.6% (active)
17 | CC(=O)Nc1ccc(N=c2cc([N+](=O)[O-])cc(Cl)n2O)cc1 | 14.3% | 59.6% (active) | 57.8% (active) | -3.98%
18 | COc1ccc(CCNC(=O)c2ccc(CSc3ccc(Cl)cc3)o2)cc1OC | -6.83% | 28.3% | 23.4% | 30.3%

Row | Structure (SMILES) | inhibition [1] | inhibition [2] | inhibition [3] | inhibition [4]
19 | CCn1c(=O)oc2cc(NC(=O)CCl)ccc21 | 44.4% (active) | 64.4% (active) | 65.9% (active) | -54.9%
20 | CNC(=O)c1nc(C)c(C2(C)CC(c3cccc([N+](=O)[O-])c3)=NO2)s1 (stereo not given) | 8.75% | 27% | 35.6% | -1.29%
21 | COc1ccc(/C=C2/CSC/C(=C/c3ccc(OC)c(OC)c3)C2=O)cc1OC | -4.62% | 74.5% (active) | 74.9% (active) | 76.8% (active)
22 | C#CCN(C[C@@H]1[C@@H](OC(=O)NCc2ccc(OC)c(OC)c2)[C@@H](OC(=O)NCc2ccc(OC)c(OC)c2)Cn2c(=O)ccc(=O)n21)S(=O)(=O)c1ccc(C)cc1 | 16.6% | 40% | 35.7% | 10.2%
23 | Cc1nn(Cc2ccc(Cl)cc2)c(C)c1NC(=O)c1noc2c1CCCCC2 | 21% | 46.8% (active) | 54.7% (active) | 18.3%
24 | Nc1ccc(C(=O)NN2C(=O)[C@H](Cl)C2c2ccc(Cl)cc2)cc1 (stereo not given in full) | 8.81% | 43.1% (active) | 52.1% (active) | -16.2%
25 | Cc1cc2ncn(/N=C/c3ccc([N+](=O)[O-])s3)c2cc1C | 12.7% | 60% (active) | 58.6% (active) | -1.24%
26 | COc1ccc(CCNC(=O)CN2C(=O)NC3(CCCCC3)C2=O)cc1 | 11% | 53.9% (active) | 54% (active) | -6.08%
27 | O=C(C(Cl)c1ccccc1)N1CCCC1 (stereo not given) | 7.29% | 51.5% (active) | 44.9% (active) | -16.8%
28 | Oc1[nH]c2ccc(Br)cc2c1N=NC(=S)N1CCOCC1 | 83.2% (active) | 93.8% (active) | 87.7% (active) | 55.5% (active)
29 | S=C(NCc1ccccc1)Nc1ccncc1 | 9.38% | 37% | 47.3% (active) | 13.1%
30 | CCCc1cc(=O)oc2cc(C)cc(OCC(=O)NC3CC3)c12 | 2.08% | 59.5% (active) | 62.1% (active) | -6.08%
31 | O=C(Cc1ccccc1)N/N=C/c1ccc([N+](=O)[O-])s1 | 2.21% | 60% (active) | 62.1% (active) | -9.91%
32 | COC(=O)CC1(C(=O)OC)Oc2ccc(Br)cc2C(=O)N1c1cc(Cl)c(Cl)cc1Cl (stereo not given) | 12.1% | 58.5% (active) | 48.2% (active) | 20.2%
33 | CC1CCCC(C)N1C(=O)COC(=O)CCC1CCCC1 (stereo not given) | 3.25% | 51.2% (active) | 52.9% (active) | 2.94%
34 | Cc1onc(-c2ccccc2)c1C(=O)O/N=C(\N)c1ccc([N+](=O)[O-])o1 | 11.5% | 64.5% (active) | 61.9% (active) | -9.42%
35 | O=C(c1ccc(Cl)cc1)N1CCCCC(Cl)C1=O (stereo not given) | 20.5% | 56.1% (active) | 57.2% (active) | 1.69%
